From the supplement of paper PMC10849652
Targets with a hit are over-represented here; the source holds about 8,800 in all. About 0.5% of all pairs of compound and target were hits. Values without a mark were called inactive.

Tests used:
Assay in all cases: log2 fold change, soluble protein after heating vs DMSO (PISA); higher = thermal stabilisation; K562 lysate, 10 uM; active = over 0.2 and 3.5 SD of the protein, either way, in both replicates (recomputed)
vemurafenib = compound: CCCS(=O)(=O)Nc1ccc(F)c(C(=O)c2c[nH]c3ncc(-c4ccc(Cl)cc4)cc23)c1F [vemurafenib]
Outline: (§1)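 K562 pellets were dounce-homogenised in PBS pH 7.4 containing 1 mM MgCl2, and the crude extract, at 1 mg/mL protein, was exposed to 10 μM compound for 30 min. Aliquots were heated for 3 min across 48°C-58°C, pooled, brought to 0.5% NP-40 at 4°C and spun at 21,000xg for 90 min, with the supernatant taken as soluble protein. TMTpro 16plex LC-MS/MS with equalised channel sums quantified that protein. Values are log-two fold changes in thermal stability relative to solvent controls, taken from duplicates.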

[1] = compound: CCCS(=O)(=O)Nc1ccc(F)c(C(=O)c2c[nH]c3ncc(Cl)cc23)c1F
Outline: as §1

barasertib = compound: CCN(CCCOc1ccc2c(Nc3cc(CC(=O)Nc4cccc(F)c4)[nH]n3)ncnc2c1)CCOP(=O)(O)O [barasertib]
Outline: as §1

[2] = compound: CC[C@@H]1C(=O)N(C)c2cnc(Nc3ccc(C(=O)NC4CCN(C)CC4)cc3OC)nc2N1C1CCCC1
Outline: as §1

volasertib = compound: CC[C@@H]1C(=O)N(C)c2cnc(Nc3ccc(C(=O)N[C@H]4CC[C@H](N5CCN(CC6CC6)CC5)CC4)cc3OC)nc2N1C(C)C [volasertib]
Outline: as §1

[3] = compound: CCn1c(C(=O)N(C2CC2)C2CC2)cc2c3c(ncn3C)c(Nc3cc(C)n(C)n3)nc21
Outline: as §1

[4] = compound: CCn1cc(-c2ccnc3[nH]c(-c4cccc(CN(C)C)c4)cc23)c(-c2ccc(NC(=O)N(C)C)cc2)n1
Outline: as §1

[5] = compound: CN1CCC(CNc2ccc3ncc(-c4cccc(OC(F)(F)F)c4)n3n2)CC1
Outline: as §1

saracatinib = compound: CN1CCN(CCOc2cc(OC3CCOCC3)c3c(Nc4c(Cl)ccc5c4OCO5)ncnc3c2)CC1 [saracatinib]
Outline: as §1

sotrastaurin = compound: CN1CCN(c2nc(C3=C(c4c[nH]c5ccccc45)C(=O)NC3=O)c3ccccc3n2)CC1 [sotrastaurin]
Outline: as §1

alvocidib = compound: CN1CC[C@H](c2c(O)cc(O)c3c(=O)cc(-c4ccccc4Cl)oc23)[C@H](O)C1 [alvocidib]
Outline: as §1

Tubastatin A = compound: CN1CCc2c(c3ccccc3n2Cc2ccc(C(=O)NO)cc2)C1 [Tubastatin A]
Outline: as §1

[6] = compound: CNC(=O)C1=CC=CC=C1NC2=NC(=NC=C2Cl)NC3=C(C=C(C=C3)N4CCOCC4)OC
Outline: as §1

defactinib = compound: CNC(=O)c1ccc(Nc2ncc(C(F)(F)F)c(NCc3nccnc3N(C)S(C)(=O)=O)n2)cc1 [defactinib]
Outline: as §1

[7] = compound: CNc1nc(-c2ccc3c(N)n[nH]c3c2)cc(N2C[C@@H](C(=O)NC3CCCCC3)CC[C@H]2C)n1
Outline: as §1

encorafenib = compound: COC(=O)N[C@@H](C)CNc1nccc(-c2cn(C(C)C)nc2-c2cc(Cl)cc(NS(C)(=O)=O)c2F)n1 [encorafenib]
Outline: as §1

[8] = compound: COC(=O)[C@H](CCSC)NC(=O)C1=C(C=C(C=C1)NC[C@H](CS)N)C2=CC=CC=C2
Outline: as §1

alisertib = compound: COc1cc(Nc2ncc3c(n2)-c2ccc(Cl)cc2C(c2c(F)cccc2OC)=NC3)ccc1C(=O)O [alisertib]
Outline: as §1

[9] = compound: COc1cc2nc(-c3cc(F)ccc3O)nc(N[C@@H]3CNC[C@H]3C(C)(C)O)c2cc1OC
Outline: as §1

gefitinib = compound: COc1cc2ncnc(Nc3ccc(F)c(Cl)c3)c2cc1OCCCN1CCOCC1 [gefitinib]
Outline: as §1

UniProt Q9BV29, sequence (Q9BV29 whole entry, looked up): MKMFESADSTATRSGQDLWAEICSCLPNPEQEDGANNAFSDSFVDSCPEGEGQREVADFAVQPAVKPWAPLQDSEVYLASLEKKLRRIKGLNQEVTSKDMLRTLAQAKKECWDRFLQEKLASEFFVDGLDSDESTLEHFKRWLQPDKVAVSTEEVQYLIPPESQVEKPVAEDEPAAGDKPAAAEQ
UniProt P25440, sequence (P25440 whole entry, looked up): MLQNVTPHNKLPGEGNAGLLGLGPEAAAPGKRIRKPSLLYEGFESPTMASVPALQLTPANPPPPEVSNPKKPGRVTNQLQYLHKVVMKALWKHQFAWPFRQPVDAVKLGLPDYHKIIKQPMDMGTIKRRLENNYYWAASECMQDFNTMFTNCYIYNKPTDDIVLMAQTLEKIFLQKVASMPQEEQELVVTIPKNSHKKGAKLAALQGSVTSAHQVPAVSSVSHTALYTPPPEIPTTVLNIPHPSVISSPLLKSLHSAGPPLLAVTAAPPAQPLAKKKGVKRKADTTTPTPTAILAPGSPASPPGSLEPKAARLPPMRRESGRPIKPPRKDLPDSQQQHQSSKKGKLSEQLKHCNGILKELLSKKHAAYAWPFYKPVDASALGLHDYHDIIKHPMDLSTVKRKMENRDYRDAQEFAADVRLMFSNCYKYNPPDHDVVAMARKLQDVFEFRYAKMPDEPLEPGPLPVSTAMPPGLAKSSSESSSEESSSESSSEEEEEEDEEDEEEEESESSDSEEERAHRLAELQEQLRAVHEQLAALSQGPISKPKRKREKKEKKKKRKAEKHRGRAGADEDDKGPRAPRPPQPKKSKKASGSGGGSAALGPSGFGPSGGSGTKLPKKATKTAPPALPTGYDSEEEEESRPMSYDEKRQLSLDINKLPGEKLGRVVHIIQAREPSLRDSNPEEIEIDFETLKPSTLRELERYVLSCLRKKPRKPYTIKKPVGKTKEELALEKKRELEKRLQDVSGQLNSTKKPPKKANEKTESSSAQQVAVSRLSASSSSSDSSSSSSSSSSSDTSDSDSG
UniProt O95067, sequence (O95067 whole entry, looked up): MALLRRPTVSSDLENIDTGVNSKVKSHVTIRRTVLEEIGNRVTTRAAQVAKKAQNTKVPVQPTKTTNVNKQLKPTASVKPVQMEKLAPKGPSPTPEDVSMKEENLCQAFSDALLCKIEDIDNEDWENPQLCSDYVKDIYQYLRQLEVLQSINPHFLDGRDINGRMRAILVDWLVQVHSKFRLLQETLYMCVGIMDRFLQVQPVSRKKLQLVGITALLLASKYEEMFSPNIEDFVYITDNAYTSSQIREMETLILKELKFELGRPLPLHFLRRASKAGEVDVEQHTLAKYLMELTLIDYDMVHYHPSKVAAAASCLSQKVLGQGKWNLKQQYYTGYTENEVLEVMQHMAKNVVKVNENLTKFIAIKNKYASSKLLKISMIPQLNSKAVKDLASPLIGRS
UniProt O14965, sequence (O14965 whole entry, looked up): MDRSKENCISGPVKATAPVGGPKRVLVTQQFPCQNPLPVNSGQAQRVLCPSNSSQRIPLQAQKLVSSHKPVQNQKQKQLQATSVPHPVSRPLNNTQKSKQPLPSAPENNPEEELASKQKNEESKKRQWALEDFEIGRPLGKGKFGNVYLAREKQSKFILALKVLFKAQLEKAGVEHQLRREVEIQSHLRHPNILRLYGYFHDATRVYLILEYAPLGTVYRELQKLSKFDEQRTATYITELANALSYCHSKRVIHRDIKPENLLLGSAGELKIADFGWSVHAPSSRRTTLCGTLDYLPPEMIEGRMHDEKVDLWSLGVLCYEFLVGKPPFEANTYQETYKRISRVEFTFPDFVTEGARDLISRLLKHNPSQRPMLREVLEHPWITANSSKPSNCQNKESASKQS
UniProt P98196, sequence (P98196 whole entry, looked up): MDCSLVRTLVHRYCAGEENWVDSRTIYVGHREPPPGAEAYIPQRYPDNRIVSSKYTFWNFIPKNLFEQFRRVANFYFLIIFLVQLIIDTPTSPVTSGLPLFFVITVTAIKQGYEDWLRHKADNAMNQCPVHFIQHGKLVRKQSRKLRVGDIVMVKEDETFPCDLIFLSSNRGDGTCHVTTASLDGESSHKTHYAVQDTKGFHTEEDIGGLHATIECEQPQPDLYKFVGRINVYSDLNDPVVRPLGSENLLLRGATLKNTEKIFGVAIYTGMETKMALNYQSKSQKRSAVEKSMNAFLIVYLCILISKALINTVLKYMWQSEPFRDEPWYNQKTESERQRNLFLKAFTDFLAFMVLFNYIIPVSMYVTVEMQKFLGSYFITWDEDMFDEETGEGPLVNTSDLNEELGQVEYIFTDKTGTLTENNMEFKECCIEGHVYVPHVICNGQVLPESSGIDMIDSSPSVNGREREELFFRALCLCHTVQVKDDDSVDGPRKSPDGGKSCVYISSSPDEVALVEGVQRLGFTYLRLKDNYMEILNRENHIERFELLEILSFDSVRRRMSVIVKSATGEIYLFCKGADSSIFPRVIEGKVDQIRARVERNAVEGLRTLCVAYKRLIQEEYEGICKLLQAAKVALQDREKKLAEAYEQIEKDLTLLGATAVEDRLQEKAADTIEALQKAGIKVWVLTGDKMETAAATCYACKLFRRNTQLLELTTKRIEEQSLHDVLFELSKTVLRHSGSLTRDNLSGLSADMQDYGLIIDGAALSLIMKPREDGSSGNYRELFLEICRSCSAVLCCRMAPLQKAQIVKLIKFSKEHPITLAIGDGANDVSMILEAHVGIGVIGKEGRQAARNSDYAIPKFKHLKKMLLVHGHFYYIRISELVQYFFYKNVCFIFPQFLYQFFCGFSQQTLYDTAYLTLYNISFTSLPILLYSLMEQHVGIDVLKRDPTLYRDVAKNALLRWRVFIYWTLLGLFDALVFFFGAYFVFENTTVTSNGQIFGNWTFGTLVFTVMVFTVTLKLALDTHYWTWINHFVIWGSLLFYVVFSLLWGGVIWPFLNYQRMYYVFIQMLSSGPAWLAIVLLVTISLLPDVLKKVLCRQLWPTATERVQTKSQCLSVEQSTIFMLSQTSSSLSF
UniProt Q8N7R7, sequence (Q8N7R7 whole entry, looked up): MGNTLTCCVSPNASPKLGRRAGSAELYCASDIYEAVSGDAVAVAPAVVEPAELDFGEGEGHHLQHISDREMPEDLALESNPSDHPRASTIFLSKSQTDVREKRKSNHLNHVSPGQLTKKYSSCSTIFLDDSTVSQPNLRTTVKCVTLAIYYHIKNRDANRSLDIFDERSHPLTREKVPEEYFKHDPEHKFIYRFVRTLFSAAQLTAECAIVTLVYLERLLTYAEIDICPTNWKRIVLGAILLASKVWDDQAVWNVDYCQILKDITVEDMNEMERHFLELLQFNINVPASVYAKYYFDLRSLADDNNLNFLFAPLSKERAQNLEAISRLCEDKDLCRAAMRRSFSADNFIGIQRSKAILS
UniProt Q6PJG6, sequence (Q6PJG6 whole entry, looked up): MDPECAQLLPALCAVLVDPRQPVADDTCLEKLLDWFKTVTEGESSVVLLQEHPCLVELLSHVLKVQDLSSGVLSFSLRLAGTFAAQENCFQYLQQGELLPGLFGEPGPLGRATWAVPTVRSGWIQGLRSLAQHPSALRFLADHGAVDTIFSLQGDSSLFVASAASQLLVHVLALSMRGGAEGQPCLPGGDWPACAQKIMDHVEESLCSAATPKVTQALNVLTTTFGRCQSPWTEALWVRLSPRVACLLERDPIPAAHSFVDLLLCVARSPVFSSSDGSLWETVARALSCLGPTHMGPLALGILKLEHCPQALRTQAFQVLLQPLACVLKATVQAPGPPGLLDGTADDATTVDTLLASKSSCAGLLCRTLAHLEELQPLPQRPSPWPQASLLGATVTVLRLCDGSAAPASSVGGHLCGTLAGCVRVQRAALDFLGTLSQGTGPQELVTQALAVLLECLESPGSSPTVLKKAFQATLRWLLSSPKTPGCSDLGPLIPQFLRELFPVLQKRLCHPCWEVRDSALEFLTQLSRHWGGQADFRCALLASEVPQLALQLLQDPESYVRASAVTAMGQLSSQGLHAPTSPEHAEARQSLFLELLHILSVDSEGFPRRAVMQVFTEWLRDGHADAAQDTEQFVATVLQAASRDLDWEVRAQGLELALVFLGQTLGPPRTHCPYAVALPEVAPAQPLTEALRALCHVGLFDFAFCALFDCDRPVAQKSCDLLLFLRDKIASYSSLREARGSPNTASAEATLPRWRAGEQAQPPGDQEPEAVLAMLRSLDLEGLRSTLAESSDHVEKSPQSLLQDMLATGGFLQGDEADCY
UniProt Q9UL45, sequence (Q9UL45 whole entry, looked up): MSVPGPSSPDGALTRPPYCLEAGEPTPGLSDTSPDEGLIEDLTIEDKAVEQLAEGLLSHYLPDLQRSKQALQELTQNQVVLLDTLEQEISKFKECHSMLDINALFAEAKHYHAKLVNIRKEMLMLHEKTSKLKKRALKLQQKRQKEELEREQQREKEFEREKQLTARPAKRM
UniProt Q9H3Q1, sequence (Q9H3Q1 whole entry, looked up): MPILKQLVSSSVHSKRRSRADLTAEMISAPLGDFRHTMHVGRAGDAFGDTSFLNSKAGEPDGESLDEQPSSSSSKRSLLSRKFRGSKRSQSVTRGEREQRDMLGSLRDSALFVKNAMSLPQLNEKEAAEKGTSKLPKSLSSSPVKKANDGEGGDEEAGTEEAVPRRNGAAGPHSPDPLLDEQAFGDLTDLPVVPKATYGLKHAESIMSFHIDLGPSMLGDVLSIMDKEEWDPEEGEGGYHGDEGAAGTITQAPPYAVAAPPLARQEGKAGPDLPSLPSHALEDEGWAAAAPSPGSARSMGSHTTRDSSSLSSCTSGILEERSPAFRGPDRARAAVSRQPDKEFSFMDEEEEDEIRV

Target | log2 fold change (vemurafenib) | log2 fold change [1] | log2 fold change (barasertib) | log2 fold change [2] | log2 fold change (volasertib) | log2 fold change [3] | log2 fold change [4] | log2 fold change [5] | log2 fold change (saracatinib) | log2 fold change (sotrastaurin) | log2 fold change (alvocidib) | log2 fold change (Tubastatin A) | log2 fold change [6] | log2 fold change (defactinib) | log2 fold change [7] | log2 fold change (encorafenib) | log2 fold change [8] | log2 fold change (alisertib) | log2 fold change [9] | log2 fold change (gefitinib)
CHD4 isoform 2 (UniProt Q14839) | 0 | 0.002 | 0.028 | -0.003 | -0.002 | 0.022 | -0.054 | -0.017 | 0.002 | 0.02 | -0.004 | -0.069 | -0.014 | 0.007 | 0.017 | 0.013 | 0.087 | 0.016 | -0.007 | -0.014
BLOC1S6 (UniProt Q9UL45) | 0.005 | 0.007 | -0.012 | 0.013 | 0.032 | 0.043 | 0.048 | 0.009 | -0.034 | -0.06 | -0.028 | 0.033 | 0.051 | 0.014 | 0.082 | 0.147 | 0.056 | -0.22 | -0.036 | 0.047
BRAF (UniProt P15056) | 1.03 (active) | 0.765 (active) | 0.012 | -0.069 | -0.044 | -0.023 | -0.11 | 0.037 | 0.017 | -0.025 | -0.019 | -0.071 | 0.016 | 0.067 | -0.016 | 0.984 (active) | 0.043 | -0.021 | -0.019 | 0.045
CCNYL1 (UniProt Q8N7R7) | -0.072 | 0.003 | -0.046 | 0.031 | -0.046 | 0.012 | -0.188 | 0.269 | 0.051 | 0.034 | -0.074 | -0.076 | 0.061 | 0.024 | 0.055 | 0.011 | 0.032 | -0.012 | 0.032 | 0.101
BTAF1 (UniProt O14981) | 0.029 | 0.026 | 0.029 | -0.029 | -0.058 | 0.045 | -0.138 | 0.051 | 0.008 | 0.006 | -0.001 | -0.106 | 0.021 | -0.013 | 0 | 0.021 | 0.008 | 0.018 | -0.008 | 0.009
CCDC32 isoform 2 (UniProt Q9BV29) | 0.007 | 0 | 0.351 | -0.041 | 0.021 | -0.061 | -0.246 | 0.065 | 0.021 | -0.012 | -0.102 | -0.033 | -0.061 | 0.095 | 0.04 | 0.055 | -0.065 | -0.098 | -0.045 | -0.026
ATP11A (UniProt P98196) | -0.035 | -0.015 | 0.006 | 0.019 | 0.026 | 0 | -0.116 | 0.024 | -0.01 | 0.063 | -0.002 | -0.047 | -0.021 | -0.017 | -0.022 | 0.028 | -0.065 | -0.083 | 0.01 | 0.031
BRD2 isoform 2 (UniProt P25440) | 0.033 | -0.153 | -0.053 | 0.548 (active) | 0.369 | 0.042 | 0.617 (active) | -0.066 | -0.047 | -0.1 | 0.06 | 0.002 | 0.059 | -0.187 | 0.068 | 0.084 | -0.118 | 0 | 0.019 | -0.009
ATP2B4 (UniProt P23634) | 0.002 | -0.002 | 0.026 | -0.027 | -0.004 | -0.019 | -0.185 | 0.145 | 0.024 | 0.009 | -0.116 | 0.015 | -0.006 | -0.043 | 0.001 | 0.021 | -0.041 | -0.104 | 0.009 | 0.023
BRAT1 (UniProt Q6PJG6) | 0.011 | -0.014 | 0.042 | -0.086 | -0.046 | 0.055 | -0.023 | -0.007 | 0.016 | 0.037 | -0.018 | -0.143 | 0.031 | -0.046 | -0.041 | 0.01 | 0.024 | -0.008 | 0.018 | -0.007
ATRIP (UniProt Q8WXE1) | 0.174 | 0.002 | -0.036 | -0.281 (active) | -0.06 | -0.013 | 0.031 | -0.001 | 0.048 | 0.002 | 0.012 | -0.105 | -0.074 | -0.114 | -0.141 | 0.068 | -0.061 | 0.016 | 0.03 | 0.026
CCNB2 (UniProt O95067) | 0.04 | -0.008 | 0.06 | 0.037 | -0.072 | -0.059 | -0.085 | 0.011 | 0.038 | 0.078 | 0.046 | 0.027 | 0.028 | -0.044 | 0 | 0.039 | 0.032 | -0.076 | 0.031 | 0.084
AURKA (UniProt O14965) | 0.088 | 0.068 | 0.763 (active) | -0.062 | -0.015 | -0.009 | 0.719 (active) | 0.096 | 0.008 | 0.028 | -0.006 | 0.03 | 0.586 | 0.425 | 0.094 | -0.068 | 0.002 | 0.436 | -0.023 | -0.101
CARD9 (UniProt Q9H257) | 0.03 | 0.026 | 0.008 | 0.068 | -0.001 | 0.011 | -0.036 | 0.013 | 0.014 | -0.01 | -0.011 | -0.099 | 0.043 | 0.05 | 0.038 | -0.06 | 0.068 | -0.004 | 0.009 | -0.021
CDC42EP4 (UniProt Q9H3Q1) | 0.01 | -0.01 | 0.013 | 0.162 | 0.013 | -0.04 | -0.021 | 0.042 | -0.064 | -0.012 | -0.086 | -0.013 | 0.041 | 0.033 | 0.113 | 0.079 | -0.054 | -0.085 | -0.017 | 0.006
CDKN2AIP (UniProt Q9NXV6) | 0.017 | 0.022 | -0.028 | 0.082 | -0.008 | -0.026 | -0.049 | 0.03 | -0.004 | 0.01 | -0.008 | -0.066 | -0.016 | -0.011 | 0.054 | 0.023 | 0.236 (active) | 0.021 | -0.003 | -0.073
